# Test results as given in PubChem BioAssay (Tox21).
# “And” between values parts separate entries of the source, which are not always exact repeats. Equal values may be shown once. Inconclusive results are not listed. A call without a number means that no potency is given here. More than one record can exist for a structure, and the calls need not agree. The source made the active and inactive calls. Unless noted, calls follow the shape of the dose curve; as a rule, active = well fitted curve in the direction sought with a large enough effect in the repeat runs; inconclusive = weak or mixed curves; inactive = no such curve, though single readings can be large; an effect the other way counts as inactive or inconclusive.
# Experiments:
# [1] = qHTS assay to identify small molecule antagonists of the vitamin D receptor (VDR) signaling pathway - cell viability counter screen (AID 743225); also: nearly all actives have a fitted effect of over 50% in size; also: potency is read from the fitted curve at half-maximal effect
# Summary of the method: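 Same-well multiplex: following 16 h treatment of HEK 293T cells carrying a UAS-driven beta-lactamase reporter with compound and agonist (3 nM final), and a 2 h FRET substrate step, CellTiter-Glo was added and luminescence read after 30 min.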
# [2] = qHTS assay to identify small molecule agonists of the NFkB signaling pathway - cell viability counter screen (AID 1159515; calls by dose curve; also: nearly all actives have a fitted effect of over 55% in size; also: potency is read from the fitted curve at half-maximal effect)
# Summary of the method: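 5 hr compound treatment of NFkB-bla ME-180 cells (2,000/well, seeded overnight beforehand), followed by reporter substrate for 1.5 hr. CellTiter-Glo added afterward; luminescence after 30 min RT.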
# [3] = qHTS assay to identify small molecule agonists of the endoplasmic reticulum stress response signaling pathway - cell viability counter screen (AID 1159517; calls by dose curve;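 also: HeLa cells carrying an ER stress response element beta-lactamase reporter; nearly all actives have a fitted effect of over 50% in size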)
# Summary of the method: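 Counter-screen wells were identical to the reporter wells. Cells were plated at 1,500 per well and dosed for 5 hr, then read for luminescence 30 min after CellTiter-Glo addition.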
# [4] = qHTS assay to identify small molecule antagonists of the retinoid-related orphan receptor gamma (ROR-gamma) signaling pathway - cell viability counter screen (AID 1159520); also: nearly all actives have a fitted effect of over 50% in size; also: potency is read from the fitted curve at half-maximal effect
# Summary of the method: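 Tet-on ROR gamma CHO cells were given compounds for 2 hr, then doxycycline hyclate at 1 uM final, and incubated 16 hr at 37 C. Viability was measured as ATP content by CellTiter-Glo luminescence.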
# [5] = target: Nuclear receptor ROR-gamma (Homo sapiens) (UniProt P51449); test: qHTS assay to identify small molecule antagonists of the retinoid-related orphan receptor gamma (ROR-gamma) signaling pathway (AID 1159521; also: nearly all actives have a fitted effect of over 50% in size; also: potency is read from the fitted curve at half-maximal effect;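 as to activity change, negative = inhibition: CHO cells with doxycycline inducible ROR-gamma driving an RORE luciferase reporter; top concentration of the series differs between compounds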)
# Summary of the method: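 Inducible-expression reporter assay: doxycycline (1 uM final) switched on RORγ in CHO cells bearing a ROR response element-luciferase construct, with test compounds present from 2 h beforehand. Decreased luminescence after 16 h defined antagonist activity.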
# [6] = qHTS assay to identify small molecule agonists of the AP-1 signaling pathway - cell viability counter screen (AID 1159525; calls by dose curve; also: nearly all actives have a fitted effect of over 55% in size; also: potency is read from the fitted curve at half-maximal effect)
# Summary of the method: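 AP-1-bla ME-180 cells in Opti-MEM with 0.5% dialyzed FBS, compound exposure 5 h at 37 C in 15-point titration. Viability read in the same wells as ATP content by CellTiter-Glo luminescence, normalised to tetra-n-octylammonium bromide and DMSO controls.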
# [7] = qHTS assay to identify small molecule agonists of the AP-1 signaling pathway (AID 1159526; calls by dose curve)
# [8] = qHTS assay to identify small molecule agonists of the RXR signaling pathway - cell viability counter screen (AID 1159529); also: nearly all actives have a fitted effect of over 50% in size; also: potency is read from the fitted curve at half-maximal effect
# Summary of the method: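 Counter screen: CellTiter-Glo luminescence. Cells: RXR-alpha-UAS-bla HEK 293T. Medium: 2% charcoal-stripped FBS. Treatment: 16 h, 37 C. Reagent incubation: 30 min, RT.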
# [9] = qHTS assay to identify small molecule antagonists of the retinoid acid receptor (RAR) signaling pathway - cell viability counter screen (AID 1159551); also: nearly all actives have a fitted effect of over 35% in size; also: potency is read from the fitted curve at half-maximal effect
# Summary of the method: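 Seed C3RL4 cells; next day add compound, then retinol to 1 uM final; incubate 6 h at 37 C; add CellTiter-Glo; read luminescence after 30 min at RT.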
# [10] = qHTS assay to identify small molecule agonists of the retinoic acid receptor (RAR) signaling pathway (AID 1159553); conditions: C3RL4 RARE luciferase reporter, agonist, 6 h; activation: at 73.3 µM (top of the series) unless noted; also: potency is read from the fitted curve at half-maximal effect
# Summary of the method: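 Activation of retinol signaling was monitored via a RARE luciferase reporter in C3RL4 cells. After 6 hr compound treatment at 37 C, detection reagent was added for 30 min at room temperature before luminescence reading.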
# [11] = qHTS assay to identify small molecule antagonists of the estrogen related receptor (ERR) signaling pathway from Tox21 library - cell viability counter screen (AID 1224834); also: nearly all actives have a fitted effect of over 30% in size; also: potency is read from the fitted curve at half-maximal effect
# Summary of the method: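 CellTiter-Fluor fluorescence measured; ERR cells; 17.5 h compound incubation at 37 C; 30 min reagent step.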
# [12] = qHTS assay to identify small molecule antagonists of the retinoic acid receptor (RAR) signaling pathway (AID 1159552; also: nearly all actives have a fitted effect of over 50% in size; also: potency is read from the fitted curve at half-maximal effect)
# Summary of the method: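 Antagonism of retinol-induced RARE reporter activity was measured in C3RL4 cells. Exposure to compounds and 1 uM final retinol lasted 6 hr at 37 C, with luminescence as endpoint.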
# [13] = target: Retinoic acid receptor RXR-alpha (Homo sapiens) (UniProt P19793); test: qHTS assay to identify small molecule agonists of the RXR signaling pathway (AID 1159527; calls by dose curve; also: nearly all actives have a fitted effect of over 35% in size)
# Chain of Retinoic acid receptor RXR-alpha (Homo sapiens) (P19793 whole entry, looked up): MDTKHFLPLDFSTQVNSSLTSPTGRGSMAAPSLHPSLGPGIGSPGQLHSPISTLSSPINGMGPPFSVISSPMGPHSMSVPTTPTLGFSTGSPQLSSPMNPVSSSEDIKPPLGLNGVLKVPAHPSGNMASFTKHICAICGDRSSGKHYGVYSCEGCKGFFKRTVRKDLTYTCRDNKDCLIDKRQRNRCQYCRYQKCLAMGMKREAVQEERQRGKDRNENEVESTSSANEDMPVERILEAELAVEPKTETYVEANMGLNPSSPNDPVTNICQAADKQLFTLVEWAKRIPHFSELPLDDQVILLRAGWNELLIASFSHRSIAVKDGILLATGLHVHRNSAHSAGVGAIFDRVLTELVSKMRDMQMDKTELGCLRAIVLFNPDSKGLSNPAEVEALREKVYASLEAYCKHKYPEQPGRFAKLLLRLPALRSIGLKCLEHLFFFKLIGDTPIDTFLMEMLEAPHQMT
# Summary of the method: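 Compounds in DMSO were added to RXR-alpha-UAS-bla HEK 293T cells kept in 2% charcoal-stripped serum, and incubated 16 hr at 37 C with 5% CO2. Reporter signal came from a 2 hr B/G FRET substrate step.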
smiles,measurement,setting,value
CCCCCCC1CCCC(=O)O1 (stereo not given),Potency,[1],inactive
same,Potency,[2],inactive
same,Potency,[3],inactive
same,Potency,[4],inactive
same,Potency,[5],inactive
same,Potency,[6],inactive
same,Potency,[7],inactive
same,Potency,[8],inactive
same,Potency,[9],inactive
same,Potency,[10],inactive
same,Potency,[11],inactive
C#CC1(O)CC[C@H]2[C@@H]3CCC4=CCCC[C@@H]4[C@H]3CC[C@@]21C (stereo not given in full),Potency,[1],21.3 µM (active)
same,Potency,[2],13.4 µM (active)
same,Potency,[4],61.1 µM (active) and 26.6 µM (active)
same,Potency,[5],43.3 µM (active) and 23.7 µM (active)
same,Potency,[6],43.6 µM (active) and 15.1 µM (active)
same,Potency,[8],24.5 µM (active) and 21.3 µM (active)
same,Potency,[9],54.5 µM (active) and 26.6 µM (active)
same,Potency,[12],48.6 µM (active) and 23.7 µM (active)
same,Potency,[10],inactive
same,Potency,[11],54.5 µM (active)
O=C(O)c1cc(N=Nc2ccc([N+](=O)[O-])cc2)ccc1O,Potency,[1],inactive
same,Potency,[2],inactive
same,Potency,[4],inactive
same,Potency,[5],inactive
same,Potency,[6],inactive
same,Potency,[7],inactive
same,Potency,[8],inactive
same,Potency,[9],inactive
same,Potency,[12],inactive
same,Potency,[10],6.73 µM (active)
same,Potency,[11],47.7 µM (active)
CCN(CCN)c1cccc(C)c1,Potency,[1],inactive
same,Potency,[2],inactive
same,Potency,[3],inactive
same,Potency,[4],inactive
same,Potency,[5],inactive
same,Potency,[6],inactive
same,Potency,[7],inactive
same,Potency,[8],inactive
same,Potency,[9],inactive
same,Potency,[12],inactive
same,Potency,[10],inactive
same,Potency,[11],inactive
COCCOc1cc2cc(C(=O)NC3CCN(C(C)C)CC3)n(CC(=O)Nc3ccc(Cl)cn3)c2cn1,Potency,[1],inactive
same,Potency,[2],inactive
same,Potency,[4],inactive
same,Potency,[5],inactive
same,Potency,[6],inactive
same,Potency,[7],inactive
same,Potency,[13],inactive
same,Potency,[8],inactive
same,Potency,[9],inactive
same,Potency,[10],inactive
O=C1OC2(c3ccc(O)cc3Oc3cc(O)ccc32)c2ccc(N=C=S)cc21,Potency,[1],inactive
same,Potency,[2],inactive
same,Potency,[3],inactive
same,Potency,[4],inactive
same,Potency,[5],inactive
same,Potency,[6],inactive
same,Potency,[7],inactive
same,Potency,[8],inactive
same,Potency,[9],inactive
same,Potency,[12],inactive
same,Potency,[10],inactive
same,Potency,[11],inactive
Cc1c(C)c2c(c(C)c1OC(=O)c1cccnc1)CC[C@@](C)(CCC[C@H](C)CCC[C@H](C)CCCC(C)C)O2,Potency,[1],inactive
same,Potency,[2],inactive
same,Potency,[4],inactive
same,Potency,[5],inactive
same,Potency,[6],inactive
same,Potency,[7],inactive
same,Potency,[13],inactive
same,Potency,[8],inactive
same,Potency,[9],inactive
same,Potency,[10],inactive
O=C1NC(=O)[C@@H]2CC=CC[C@H]12,Potency,[2],inactive
same,Potency,[3],inactive
same,Potency,[4],inactive
same,Potency,[5],54.5 µM (active)
same,Potency,[6],inactive
same,Potency,[7],inactive
same,Potency,[9],inactive
same,Potency,[10],inactive
CC1(C)CCC[C@]2(C)[C@H]3CCO[C@]3(C)CC[C@@H]12,Potency,[1],inactive
same,Potency,[2],inactive
same,Potency,[4],inactive
same,Potency,[5],inactive
same,Potency,[6],inactive
same,Potency,[7],inactive
same,Potency,[13],inactive
same,Potency,[8],inactive
same,Potency,[9],inactive
same,Potency,[12],inactive
same,Potency,[10],inactive
same,Potency,[11],inactive
CCCCCCCCCCCCCC[N+](C)(C)Cc1ccccc1,Potency,[1],24.9 µM (active) and 16.9 µM (active)
same,Potency,[2],49.7 µM (active)
same,Potency,[4],69.6 µM (active)
same,Potency,[5],24.7 µM (active) and 26.6 µM (active) and 20 mM (active)
same,Potency,[6],23.9 µM (active)
same,Potency,[8],7.03 µM (active) and 5.35 µM (active) and 2.51 mM (active)
same,Potency,[9],69.6 µM (active) and 29.8 µM (active) and inactive
same,Potency,[11],62.1 µM (active) and 23.7 µM (active) and 22.4 mM (active)
CN(C)Cc1ccccc1O,Potency,[1],inactive
same,Potency,[2],inactive
same,Potency,[4],inactive
same,Potency,[5],inactive
same,Potency,[6],inactive
same,Potency,[7],inactive
same,Potency,[13],inactive
same,Potency,[8],inactive
same,Potency,[9],inactive
same,Potency,[12],inactive
same,Potency,[10],inactive
NC[C@H]1O[C@H](O[C@H]2[C@H](O[C@@H]3O[C@H](CO)[C@@H](O)[C@H]3O)C(O)[C@H](N)C[C@@H]2N)[C@H](N)[C@@H](O)[C@@H]1O (stereo not given in full),"viability change, negative = cytotoxic",[1],-0.622% [at 6.95 µM] (inactive)
same,"activity, negative = cytotoxic",[2],0.788% [at 6.95 µM] (inactive)
same,"activity, negative = cytotoxicity",[4],4.86% [at 8.39 µM] (inactive)
same,"activity change, negative = inhibition",[5],9.94% [at 8.39 µM] (inactive)
same,"viability change, negative = cytotoxic",[6],9.44% [at 6.97 µM] (inactive)
same,activation,[7],-3.58% [at 6.97 µM] (inactive)
same,activation,[13],5.85% [at 6.98 µM] (inactive)
same,"activity change, negative = cytotoxicity",[8],3% [at 6.97 µM] (inactive)
same,"activity change, negative = cytotoxicity",[9],-0.449% [at 8.39 µM] (inactive)
same,"activity, negative = inhibition",[12],-17.9% [at 8.39 µM] (inactive)
same,activation,[10],-3.22% [at 8.36 µM] (inactive)
same,"viability change, negative = cytotoxic",[11],2.75% [at 8.39 µM] (inactive)
O=C(/C=C/c1ccccc1)OC/C=C/c1ccccc1,Potency,[1],inactive
same,Potency,[2],inactive
same,Potency,[3],inactive
same,Potency,[4],54.5 µM (active)
same,Potency,[5],inactive
same,Potency,[6],inactive
same,Potency,[7],inactive
same,Potency,[8],inactive
same,Potency,[9],inactive
same,Potency,[12],inactive
O=C(O)c1cc(-c2ccc(F)cc2F)ccc1O,Potency,[2],inactive
same,Potency,[3],inactive
same,Potency,[4],inactive
same,Potency,[5],inactive
same,Potency,[6],inactive
same,Potency,[7],inactive
same,Potency,[8],inactive
same,Potency,[9],inactive
CCOC(=O)Cn1cccc1-c1nc(-c2ccc(OC)cc2)c(-c2ccc(OC)cc2)s1,Potency,[1],inactive
same,Potency,[2],inactive
same,Potency,[3],inactive
same,Potency,[4],inactive
same,Potency,[5],inactive
same,Potency,[6],inactive
same,Potency,[7],inactive
same,Potency,[8],inactive
same,Potency,[9],inactive
same,Potency,[12],inactive
same,Potency,[10],inactive
CCn1c2ccccc2c2cc([N+](=O)[O-])ccc21,Potency,[2],inactive
same,Potency,[3],inactive
same,Potency,[4],inactive
same,Potency,[5],inactive
same,Potency,[6],inactive
same,Potency,[7],inactive
same,Potency,[8],inactive
same,Potency,[9],inactive
same,Potency,[12],inactive
same,Potency,[10],inactive
same,Potency,[11],inactive
CCCCC(CC)CN1CN(CC(CC)CCCC)CC(C)(N)C1 (stereo not given),Potency,[1],inactive
same,Potency,[2],26.8 µM (active)
same,Potency,[4],26.6 µM (active)
same,Potency,[5],inactive
same,Potency,[6],inactive
same,Potency,[7],inactive
same,Potency,[8],inactive
same,Potency,[9],inactive
same,Potency,[12],inactive
same,Potency,[10],inactive
same,Potency,[11],inactive
OC/C=C/CO,Potency,[1],inactive
same,Potency,[2],inactive
same,Potency,[4],inactive
same,Potency,[5],inactive
same,Potency,[6],inactive
same,Potency,[7],inactive
same,Potency,[13],inactive
same,Potency,[8],inactive
same,Potency,[9],inactive
same,Potency,[12],inactive
same,Potency,[10],inactive
same,Potency,[11],inactive
